Assay results: PubChem BioAssay AID624330 (Southern Research Specialized Biocontainment Screening …, 2012)
The campaign covered roughly 340,000 compounds. About 2,100 (0.62%) were called active.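 Rule for the calls: active = first-screen hits whose inhibition reached a set limit at any dose in the follow-up dose series; inconclusive = inhibition above the set first-screen limit but never retested; inactive = the rest.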 Not all results are given here. Entries with a potency or affinity are not part of this list.

Target: Rac GTPase-activating protein 1 (Homo sapiens) (UniProt Q9H0H5)
Experiment: blockers of MgcRacGAP-driven Rac1 GTP hydrolysis – biochemical, ADP Hunter fluorescence, primary and confirmatory, confirmation (AID 624330);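 note: fluorescence reports GDP produced by GAP-driven GTP hydrolysis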
Conditions: MgcRacGAP-stimulated Rac1 GTP hydrolysis, at 30 µM, stronger effect = higher value, GST-tagged Rac1 F28L mutant substrate

Sequence of Rac GTPase-activating protein 1 (Homo sapiens) (Q9H0H5 whole entry, looked up): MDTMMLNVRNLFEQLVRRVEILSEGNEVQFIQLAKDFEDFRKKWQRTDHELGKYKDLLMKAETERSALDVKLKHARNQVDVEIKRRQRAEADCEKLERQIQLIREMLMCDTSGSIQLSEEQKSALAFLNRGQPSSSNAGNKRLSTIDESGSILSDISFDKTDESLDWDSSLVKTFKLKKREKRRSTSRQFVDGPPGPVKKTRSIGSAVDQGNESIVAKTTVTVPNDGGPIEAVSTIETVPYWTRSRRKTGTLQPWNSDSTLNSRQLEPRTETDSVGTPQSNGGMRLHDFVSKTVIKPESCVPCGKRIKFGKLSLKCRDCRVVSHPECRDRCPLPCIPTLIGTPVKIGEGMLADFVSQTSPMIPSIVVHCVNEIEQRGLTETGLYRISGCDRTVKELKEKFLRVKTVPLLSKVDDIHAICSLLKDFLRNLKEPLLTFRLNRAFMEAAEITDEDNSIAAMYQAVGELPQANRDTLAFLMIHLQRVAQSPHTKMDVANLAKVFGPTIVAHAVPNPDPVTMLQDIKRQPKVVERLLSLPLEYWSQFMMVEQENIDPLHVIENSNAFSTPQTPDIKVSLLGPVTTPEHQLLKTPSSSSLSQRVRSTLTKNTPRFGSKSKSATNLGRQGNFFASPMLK

inhibition, inactive:
CC(=O)c1c(C)[nH]c(C(=O)OCC(=O)Nc2ccc3[nH]c(=O)[nH]c3c2)c1C 9.39%, O=S(=O)(Cc1ccccc1)Nc1ccc(F)cc1 8.87%, CCC1=Nc2cc(C(=O)O)ccc2Sc2ccccc21 -0.29%, CCOC(=O)N1CCC(NC(=O)c2ccc3c(c2)N=C(C)c2ccccc2S3)CC1 4.04%, CC1=Nc2cc(C(=O)NCCCOC(C)C)ccc2Sc2ccc(C)cc21 7.38%, CC1=Nc2cc(C(=O)O)ccc2Sc2ccc(C)cc21 -10.1%, Cc1cccc(N(C(=O)CNC(=O)c2ccco2)C(C(=O)NC2CCCC2)c2cccnc2)c1C (stereo unspecified) 5.36%, Cc1ccccc1OCC1Cn2c(nc3c2c(=O)[nH]c(=O)n3C)O1 (stereo unspecified) 2.68%, COC(=O)/C(N=Nc1c(C)n(C)n(-c2ccccc2)c1=O)=C(\C)O 6.21%, CN1C(=S)N(c2cccnc2)C(=O)/C1=C\c1ccc(N(C)C)cc1 12.2%, Cc1c(NC(=S)N/N=C/c2cccc(O)c2)c(=O)n(-c2ccccc2)n1C 12.8%, Cc1c(O)c(=O)n(-c2ccccc2)n1C 2.13%, Cc1c(N2C(=O)/C(=C/c3ccc(N(C)C)cc3)N(C)C2=S)c(=O)n(-c2ccccc2)n1C 27.2%, Cc1c(N=Cc2cc3c(cc2Cl)OCO3)c(=O)n(-c2ccccc2)n1C 4.04%, CC(=O)/C(N=Nc1c(C)n(C)n(-c2ccccc2)c1=O)=C(\C)O 0.69%, Cc1c(NC(=S)N/N=C/c2ccc(Br)cc2)c(=O)n(-c2ccccc2)n1C 9.41%, O=C(Nc1cccc(-c2cccc(F)c2)c1)C1CCN(Cc2ccco2)CC1 7.74%, O=C(NCCN1C(=O)S/C(=C\c2ccccc2F)C1=O)C1CCCN1C(=O)c1cccs1 (stereo unspecified) -14.1%, Cc1ccccc1OCC(=O)N/N=C/c1cn(Cc2ccccc2)c2ccccc12 3.64%, Cc1ccc2nc(-c3ccc(N4C(=N)SC5CS(=O)(=O)CC54)cc3)sc2c1 (stereo unspecified) 9.19%, CCOc1ccc(C(=O)N2CCC(C(=O)c3ccc4c(c3)OCCO4)CC2)cc1 -2.21%, COc1ccc(/C=C2\CCCC(C(=O)C(F)(F)F)=C2O)cc1 4.33%, Cc1ccc(S(=O)(=O)Nc2ccc(S(=O)(=O)N3CCOCC3)cc2)cc1 0.84%, CC1CCc2sc(C(=O)NCCCn3ccnc3)cc2C1 (stereo unspecified) 5.91%, O=C(c1cc2c(=O)n3ccccc3nc2s1)N1CCN(Cc2ccccc2)CC1 4.57%, Cc1c(N=Cc2nc3ccccc3[nH]2)c(=O)n(-c2ccccc2)n1C 17.9%, CCC(C)C1=CC(=Nc2c(C)n(C)n(-c3ccccc3)c2=O)C=C(C(C)CC)C1=O (stereo unspecified) 9.72%, Cc1c(C(c2ccc(N(C)C)cc2)c2c(C)n(C)n(-c3ccccc3)c2=O)c(=O)n(-c2ccccc2)n1C -5.89%, CC1=CC(=Nc2c(C)n(C)n(-c3ccccc3)c2=O)C=C(C)C1=O -4.18%, Cc1c(-n2c(=S)[nH]c3ccccc3c2=O)c(=O)n(-c2ccccc2)n1C 4.22%, Cc1c(N(C)C)c(=O)n(-c2ccccc2)n1C 3.4%, O=NNc1nc2ccccc2n1Cc1ccccc1 7.61%, CCOC(=O)C(NC(=O)Nc1ccc(F)cc1F)(Oc1ccc(F)cc1)C(F)(F)F (stereo unspecified) 7.05%, Cc1cc(NS(C)(=O)=O)c(=O)n(Cc2c(F)cccc2Cl)c1 -0.27%, C=CCSc1nc2sc(C)c(C)c2c(=O)n1N 2.09%, CCc1cc(Cn2nc(-c3ccccc3)cc2C(=O)NCC2CC2)on1 12%, COc1cc2c(cc1OC)C(c1cccs1)N(C(=O)c1cccc(S(=O)(=O)N(C)C)c1)CC2 (stereo unspecified) 5.21%, CCOc1ccc(S(=O)(=O)N2CCN(C(=O)CCOc3ccccc3C)CC2)cc1 3.82%, CCOc1ccc(NC(=O)COc2cccc3c2CCN(Cc2cccnc2)C3=O)cc1 0.41%, O=C1CC2(CCN(C(=O)c3cccc(Br)c3)CC2)Oc2ccccc21 3.6%, COc1cc2nc(Nc3ccc(F)cc3)nc(N)c2cc1OC 6.17%, COc1ccc(CCNc2nc(=S)[nH]c3cc(OC)c(OC)cc23)cc1OC 39.9%, COc1ccc(C(=O)Nc2nc3cc(OC)c(OC)cc3c(=O)[nH]2)cc1 14.9%, COc1cc2[nH]c(=S)nc(NCCC(C)C)c2cc1OC 20.9%, CSc1nc2c([nH]1)c(=S)n(C)c(=O)n2C 8.34%, COC(=O)C(CC(C)C)NC(=O)CNC(=O)c1ccccc1C (stereo unspecified) 7.16%, COc1ccccc1N1CCN(C(=O)c2cccc(N3C(=O)C4C5C=CC(C5)C4C3=O)c2)CC1 (stereo unspecified) 9.14%, CC1=NNC(=O)C1Oc1ccccc1 (stereo unspecified) 10.8%, COc1ccc(C2C(=O)NN=C2C)cc1 (stereo unspecified) 22.1%, Cn1c(N)c(C(=O)COC(=O)/C=C/c2ccccc2)c(=O)n(C)c1=O 1.47%, Cc1cnc(NC(=O)CN2CCN(c3ccccn3)CC2)s1 2.02%, CCOc1ccccc1N1CCN(CC(=O)Nc2ncc(C)s2)CC1 5.5%, c1ccc(COc2ncnc3c2ncn3CCCNCC2CCCO2)cc1 (stereo unspecified) 7.05%, Brc1ccccc1OCCCN1CCOCC1 14.8%, COc1ccccc1OCCCCN1CCCCC1 3.62%, Brc1ccccc1OCCN1CCOCC1 17.5%, COc1ccccc1OCCCCCCN1CCN(C)CC1 -3.02%, COc1cc(C)ccc1OCCOCCOc1c(C)cc(C)cc1Br 3.98%, CCn1c(COc2ccc(=O)n(-c3ccccc3)n2)nnc1SCc1ccccc1C -2.27%, O=C(c1noc2c1CCCCC2)N1CCOCC1 1.03%, CC(C)CC(OC(=O)c1nsc(Cl)c1Cl)C(=O)NCC1CCCO1 (stereo unspecified) 5.99%, Cc1ccc(S(=O)(=O)N2CCN(c3c([N+](=O)[O-])cc(C(F)(F)F)cc3[N+](=O)[O-])CC2)cc1 6.82%, O=C(Nc1ccc2c(c1)OCO2)C1CCCCC1 6.05%, O=C(NC1CCCCCCC1)c1ccc2c(c1)OCO2 4.04%, CC(C)COC(=O)Cc1c(O)c2ccccc2[nH]c1=O 1.69%, CCOC(=O)C1CCN(C(=O)c2cccc(Cl)c2)CC1 6.23%, O=C(c1cccnc1)N1CCN(C(=O)c2cccc(Cl)c2)CC1 -2.27%, CC(C)CC(CO)N1CCN(C(=O)c2cccc(Cl)c2)CCC1=O (stereo unspecified) 2.07%, CN1CCCN(C(=O)c2cccc(Cl)c2)CC1 3.23%, COc1ccc(N2C(=O)CC(N3CCN(c4ccc(S(C)(=O)=O)cc4)CC3)C2=O)cc1 (stereo unspecified) -1.2%, CN(C)c1ccc(P(=O)(OCc2ccccc2)C(O)c2ccccc2F)cc1 (stereo unspecified) 0.52%, O=C(Nc1ccc(F)cc1)Nc1nnc(COc2ccccc2F)s1 10.4%, CCOc1cc(S(=O)(=O)NCc2cccs2)ccc1Cl 8.13%, CN(C1=NC(=O)CS1)c1ccc(O)cc1 9.21%, CC(=O)NC1=NC(=O)CS1 2.93%, COc1ccc(S(=O)(=O)N2CCC(N3CCCC3)CC2)cc1 21%, Cc1ccc2oc(=O)n(CCOc3ccccc3C)c2c1 0.34%, O=C(O)c1ccccc1SC1CC(=O)N(c2ccc3c(c2)OCO3)C1=O (stereo unspecified) -5.78%, O=C(O)c1ccccc1-c1ccc(/C=C2\SC(=O)N(c3ccccc3)C2=O)o1 6.66%, N=C1S/C(=C\c2ccc(-c3ccccc3C(=O)O)o2)C(=O)N1c1ccc2c(c1)OCO2 19.7%, Cc1c(C(=O)O)cccc1-c1ccc(/C=C2/NC(=O)N(c3ccccc3)C2=O)o1 -7.26%, COC(=O)c1ccc(Sc2ccccc2NS(=O)(=O)c2ccc(OC)cc2)nc1 7.44%, CC1(c2nnc(-c3cccc(Cl)c3)o2)CC(c2ccccc2F)=NO1 (stereo unspecified) 5.14%, CCn1nc(C)c(/C=N/NC(=O)c2ccoc2C)c1C 1.28%, O=C1CC(/C=C/c2ccccn2)=Nc2ccccc2N1 -8.85%, COc1ccc2ccccc2c1/C=N/Nc1ccc(Cl)c(C(=O)O)c1 17.1%, CC(C)n1cc(/C=N/Nc2ccc(C(=O)O)cc2)c2ccccc21 24.1%, O=C(O)c1cc(N/N=C/c2ccc(-c3ccccc3)cc2)ccc1Cl 5.89%, O=C(O)c1cc(N/N=C/c2cccc3ccccc23)ccc1Cl 11.3%, CC(C)CC1NC(=O)c2cc3ccccc3cc2-n2c1nc1ccc(Cl)cc1c2=O (stereo unspecified) 6.29%, COCCCNC(=S)NC1CC2CCCC(C1)N2Cc1ccco1 (stereo unspecified) 13.1%, COc1ccccc1NS(=O)(=O)c1cc(N)ccc1N1CCOCC1 16.4%, O=C(Nc1ccc(N2CCCC2)c(S(=O)(=O)Nc2cccc(C(F)(F)F)c2)c1)c1cccs1 7.15%, COc1ccccc1NS(=O)(=O)c1cc(N)ccc1N1CCCCC1 5.74%, Nc1ccc(N2CCCCC2)c(S(=O)(=O)Nc2ccc(Cl)cc2)c1 3.13%, O=C(NNC(=O)c1cc2ccccc2cc1O)c1cccs1 3.14%
